# Data published in publication PMC5540273 (PLoS ONE, 2017).
# Key:
# Settings in all cases: concentration: 1 μM, replicates: in singlicate; n = 1
# [1] = system: IRAK1
# [2] = system: IRAK3
# [3] = system: IRAK4
# [4] = system: ITK
# [5] = system: JAK1(JH1domain-catalytic)
# [6] = system: JAK1(JH2domain-pseudokinase)
# [7] = system: JAK2(JH1domain-catalytic)
# [8] = system: JAK3(JH1domain-catalytic)
# [9] = system: T1, JNK1
# T1 construct: gene MAPK8
# [10] = system: T2, JNK2
# T2 construct: gene MAPK9
# [11] = system: T3, JNK3
# T3 construct: gene MAPK10
# [12] = system: KIT-autoinhibited
# [13] = system: KIT
# [14] = system: LATS1
# [15] = system: LATS2
# [16] = system: LCK
# [17] = system: LIMK1
# [18] = system: LIMK2
# [19] = system: T4, LKB1
# T4 construct: gene STK11
# [20] = system: T5, LOK
# T5 construct: gene STK10
# 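Also: KINOMEscan kinase panel screen.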
SMILES,%Inh [1] [%],%Inh [2] [%],%Inh [3] [%],%Inh [4] [%],%Inh [5] [%],%Inh [6] [%],%Inh [7] [%],%Inh [8] [%],%Inh [9] [%],%Inh [10] [%],%Inh [11] [%],%Inh [12] [%],%Inh [13] [%],%Inh [14] [%],%Inh [15] [%],%Inh [16] [%],%Inh [17] [%],%Inh [18] [%],%Inh [19] [%],%Inh [20] [%]
Cn1cncc1-c1cc2c(Nc3ccc(OCc4ccccc4)cc3)ncnc2cn1 [GW281179],30,1,17,12,14,0,4,0,13,1,1,0,39,0,0,24,11,6,0,0
Cc1ccccc1Cn1ccn2c(=O)cc(N3CCOCC3)nc12 [GSK2269905],0,0,13,20,0,0,0,0,21,20,1,1,14,0,0,16,18,0,0,0
Cc1nccc(-c2c(-c3ccc(F)cc3)ncn2CCCN2CCOCC2)n1.Cl [SB-282975],39,0,30,24,0,17,37,9,13,40,43,9,0,0,0,27,11,10,0,9
COc1ccc(Nc2nccc(N3CCC(NC(=O)C(C)c4ccc(Cl)cc4)C3)n2)cc1 (stereo not drawn) [GSK1379735],1,10,3,14,10,0,24,0,12,0,0,5,31,4,0,33,19,0,0,0
O=C1NC(=O)C(c2ccc(Cl)cc2)=C1Nc1cccc(Cl)c1 [SB-317651],0,0,0,5,26,0,11,0,61,56,54,15,0,0,9,0,0,7,23,0
O=c1cc(N2CCOCC2)nc2n(Cc3ccccc3F)ccn12 [GSK2297428],0,0,0,15,10,0,0,0,1,11,0,0,7,0,0,28,0,1,5,0
COC(=O)C(Cc1ccccc1)NC(=O)NC1CCN(c2ccnc(Nc3ccc(F)cc3)n2)C1 (stereo not drawn) [GSK1379714],33,0,3,4,16,0,59,0,17,1,0,9,11,0,15,21,0,9,21,3
Cl.Cl.Cl.N#Cc1ccc(CCNc2nccc(-c3cccc(CN4CCNCC4)c3)n2)cc1 [GSK2137462],0,0,0,7,3,6,0,0,32,0,22,0,29,15,36,12,18,38,1,0
Cc1ccc(NC(=O)Nc2ccc(Cl)c(C(F)(F)F)c2)cc1-c1ccc(C(=O)Nc2ccncc2)cc1 [GSK1398470],0,9,0,18,5,0,0,0,16,14,0,45,99.5,0,15,57,28,14,6,65
CNc1cc(-c2ccc3c(N)n[nH]c3c2)nc(N)n1 [GSK2224810],0,0,0,3,12,35,4,0,0,6,0,0,19,0,20,0,0,9,0,0
COc1ccc(-c2coc3ccc(-c4nnc(C)o4)cc23)cc1,0,0,9,0,15,0,3,0,0,0,0,0,1,0,0,0,0,0,5,0
O=C(Nc1n[nH]c2cc(-c3ccsc3)ccc12)C1CC1 [SB-732932],3,22,9,0,0,4,8,0,36,25,30,0,56,2,15,0,0,0,0,3
COc1ccc(CSc2nnc(-c3ccc4c(c3)CCO4)o2)cc1,0,0,0,8,18,0,0,0,0,0,0,0,0,0,0,0,0,0,6,0
COC(=O)c1cccc(NC(=O)NC2CCN(c3ccnc(Nc4ccc(OC)cc4)n3)C2)c1 (stereo not drawn) [GSK1379746],35,0,23,13,14,0,2,0,37,0,0,0,44,0,0,11,0,3,0,0
COC(=O)c1cccc(NC(=O)NC2CCN(c3ccnc(Nc4ccc(F)cc4)n3)C2)c1 (stereo not drawn) [GSK1379725],0,0,14,8,4,0,0,0,17,28,17,0,44,0,0,0,0,0,0,0
COc1ccc(Nc2nccc(N3CCC(NC(=O)C(C)c4ccc(Cl)cc4)CC3)n2)cc1 (stereo not drawn) [GSK1379812],6,18,0,22,26,6,0,0,1,14,10,0,15,32,100,38,2,18,11,0

SMILES,%Inh [1] [%],%Inh [2] [%],%Inh [3] [%],%Inh [4] [%],%Inh [5] [%],%Inh [6] [%],%Inh [7] [%],%Inh [8] [%],%Inh [9] [%],%Inh [10] [%],%Inh [11] [%],%Inh [12] [%],%Inh [13] [%],%Inh [14] [%],%Inh [15] [%],%Inh [16] [%],%Inh [17] [%],%Inh [18] [%],%Inh [19] [%],%Inh [20] [%]
Nc1ncnc2occ(-c3ccc4c(c3)CCN4C(=O)Cc3cc(F)ccc3F)c12 [GSK2645446],0,0,0,0,0,0,0,0,0,0,0,0,66,0,19,5,0,22,0,33
COc1cc2ncnc(Nc3cccc(Br)c3)c2cc1OC.Cl [GI230329],36,21,1,0,3,0,6,0,18,56,–,0,10,0,0,66,0,0,10,36
COC(=O)C(NC(=O)NC1CCN(c2ccnc(Nc3ccc(F)cc3)n2)C1)c1ccccc1 (stereo not drawn) [GSK1379712],31,6,0,0,17,5,0,0,1,0,0,5,29,13,5,18,17,10,15,0
Cc1c(Cn2c3ccccc3n3c(=O)cc(N4CCOCC4)nc23)cccc1C(F)(F)F [GSK2306394],0,14,11,11,13,0,35,0,21,5,4,0,7,0,0,11,0,3,0,0
Fc1ccc(-c2nc[nH]c2-c2ccncc2)cc1 [SB-217360],0,0,0,5,0,28,27,0,79,95.6,98.6,21,0,0,0,25,0,0,0,16
COc1cccc(NC(=O)Nc2ccc(C)c(-c3ccc(C(=O)Nc4ccncc4)cc3)c2)c1 [GSK1398474],0,7,1,11,20,0,0,0,8,39,26,0,99.8,0,5,43,11,8,0,0
CNC(=O)c1ccc(C)c(-n2c(C)cc(OCc3ccc(F)cc3F)c(Br)c2=O)c1,0,0,0,0,0,0,0,0,0,100,100,0,0,0,0,1,0,0,0,0
CSc1ccc(-c2nc3n(c2-c2ccncc2)CCC3)cc1 [SKF-105561],21,0,6,12,8,15,4,0,31,49,59,0,0,31,13,0,0,0,0,8
Cc1c(Cn2c(C)c(C)n3c(=O)cc(N4CCOCC4)nc23)cccc1C(F)(F)F [GSK2328680],0,0,0,15,0,0,0,0,50,0,0,0,9,86,1,18,8,4,18,0
COc1cccc(C2=C(Nc3cc(Cl)c(O)c(Cl)c3)C(=O)NC2=O)c1 [SB-390767],43,0,47,18,12,0,40,93.7,27,20,15,0,0,1,0,0,31,0,0,0
CS(=O)(=O)CCNCc1nc(-c2ccc3ncnc(Nc4ccc(OCc5ccccc5)c(Cl)c4)c3c2)cs1.Cl [GW582764],28,0,13,44,2,0,10,0,15,0,0,0,1,0,0,17,0,0,0,0
CN1c2ccc(-c3ccc(C(N)=O)cc3)cc2-c2[nH]ncc2S1(=O)=O,0,10,0,0,0,37,27,0,0,0,0,20,0,9,0,5,0,0,10,5
Nc1cccc(-c2ccc3c(N)n[nH]c3c2)n1 [GSK2192730],0,17,4,0,14,65,100,0,0,2,0,0,14,0,17,0,0,2,7,0
Cn1cnc2c(N)ncnc21 [SKF-97623],0,0,0,7,19,0,0,6,1,0,0,35,0,22,0,0,0,0,36,4
Cc1ccc(NC(=O)Nc2ccccc2F)cc1-c1ccc(C(=O)Nc2ccncc2)cc1 [GSK1398477],0,31,1,19,12,0,12,0,28,27,0,5,99.6,0,2,68,36,15,0,33
CCn1c(-c2ccccc2)nc2cnccc21 [SB-733416],45,4,38,1,0,0,30,0,21,3,7,0,8,0,0,18,20,0,0,0
